From PubChem
VACV Venus inh: qHTS for Stage-Specific Inhibitors of Vaccinia Orthopoxvirus: Venus Reporter Primary qHTS; actives 0.46% (n = 330,000); Potency, µM (highest dose often 36.5 µM), most hits filed as inhibitors; Vaccinia virus Venus reporter expression, fluorescence; calls by dose curve; tested in A549 cells; note: nearly all actives have a fitted effect of over 30% in size
Vaccinia mCherry: qHTS for Stage-Specific Inhibitors of Vaccinia Orthopoxvirus: mCherry Reporter Primary qHTS; actives 0.63% (n = 310,000); Potency, µM (titrated, usually from 36.5 µM), most hits filed as inhibitors; Vaccinia virus mCherry reporter infection, fluorescence; calls by dose curve; tested in A549 cells; note: nearly all actives have a fitted effect of over 35% in size
Lassa entry inh: qHTS for Inhibitors of binding or entry into cells for Lassa Virus; Lassa virus pseudotype entry inhibition, cell reporter; Potency, µM (titrated, usually from 37.9 µM), actives largely listed as inhibitors; actives 1.2% (n = 300,000); AID 540256, 2011; calls by dose curve; tested in HEK293 cells; note: nearly all actives have a fitted effect of over 50% in size
MARV entry inh: qHTS for inhibitors of binding or entry into cells for Marburg Virus; Marburg virus pseudotyped entry inhibition, cell reporter; AID 540276, 2011; actives 1.8% (n = 300,000); Potency, µM (top dose mostly 37.8 µM), most hits filed as inhibitors; calls by dose curve; tested in HEK293 cells
Large screens that a line does not name were inactive. Rows were chosen to be rich in hits. Some 2.5% of all compounds tested hit in one or more screens of this group.

COc1ccc(-c2csc(NC(=O)c3ccccc3NS(=O)(=O)c3ccc(C)cc3)n2)cc1	VACV Venus inh inconclusive, Vaccinia mCherry 11.2µM, Lassa entry inh inconclusive, MARV entry inh 12.6µM
CCC[C@H]1CN(Cc2ccccc2)C(=O)[C@H]1CC(=O)NC	none (no result: VACV Venus inh, Vaccinia mCherry, MARV entry inh)
O=C(COc1ccccc1-c1ccccc1)N/N=C/c1ccncc1	MARV entry inh inconclusive
CCN(c1ccccc1)S(=O)(=O)c1ccc(Cl)c(NC(=O)CN2CCCCCC2)c1	Lassa entry inh inconclusive, MARV entry inh inconclusive
Cc1cccc(N(Cc2ccccc2)C(=O)c2ccc(F)c(S(=O)(=O)N3CCOCC3)c2)c1	MARV entry inh 11µM
COC(=O)C/C=C/[C@@H](C)[C@@H](/C=N/OC[C@@H](O)COCc1ccco1)OC	none (no result: VACV Venus inh, Vaccinia mCherry, Lassa entry inh)
CC(C)(C)n1cnc2cc(NCc3ccc(Br)cc3)ccc21	MARV entry inh inconclusive
O=C1N[C@H](Cc2ccccc2)COC(=O)[C@@H](Cc2ccc(F)cc2)CC/C=C/C[C@H]1CC(=O)N(CCO)Cc1ccccc1	none (no result: Lassa entry inh, MARV entry inh)
COc1ccc(CNC(=O)/C=C\c2ccc3[nH]cc(CCN(C)C)c3c2)cc1	MARV entry inh 35.5µM (no result: VACV Venus inh, Vaccinia mCherry, Lassa entry inh)
N=c1n(CCN2CCCCC2)c2ccccc2n1CC(=O)c1ccc(Cl)c(Cl)c1	MARV entry inh 8.91µM
O=C(Nc1nc(-c2ccccn2)cs1)Nc1ccc(F)cc1F	VACV Venus inh inconclusive, Vaccinia mCherry 3.98µM, Lassa entry inh inconclusive, MARV entry inh inconclusive
C[C@H]1C[C@@H](C)O[C@@]2(C1)C(=O)N(CC1CC1)c1ccccc12	none (no result: VACV Venus inh, Vaccinia mCherry, Lassa entry inh)
O=C(Nc1nc(-c2ccccn2)cs1)c1cc(Cl)ccc1[N+](=O)[O-]	VACV Venus inh inconclusive, Vaccinia mCherry inconclusive, Lassa entry inh 4.47µM, MARV entry inh 2.82µM
COc1ccc(CC(=O)NCc2ccc3c(c2)CCN3C(=O)c2ccc(Cl)cc2)cc1OC	VACV Venus inh inconclusive, Lassa entry inh 11.2µM (no result: MARV entry inh)
CN(C)c1ccc(/C=C/N2C=CCc3c2ccc2ccccc32)cc1	none (no result: Lassa entry inh, MARV entry inh)
c1ccc2c(c1)CCCN2	none (no result: Lassa entry inh, MARV entry inh)
CCOc1ccc2oc(C(=O)NC3CCN(Cc4ccccc4)CC3)c(C)c2c1	Lassa entry inh 11µM, MARV entry inh inconclusive
C=C1C(=O)[C@]23C[C@H]1CCC2[C@@]1(C)C(C[C@@H]3O)[C@](C)(C(=O)OC)CC[C@@H]1O (stereo partly drawn)	VACV Venus inh inconclusive, Vaccinia mCherry 8.91µM (no result: Lassa entry inh, MARV entry inh)
N=c1n(CCN2CCCCC2)c2ccccc2n1CC(O)c1cccc(Br)c1 (stereo not drawn)	VACV Venus inh inconclusive, Vaccinia mCherry inconclusive, Lassa entry inh inconclusive, MARV entry inh 11.2µM
COc1ccc(CN2CCCC(c3nc(-c4ccncc4)ncc3-c3ccccc3C)C2)c(OC)c1 (stereo not drawn)	none (no result: Lassa entry inh, MARV entry inh)
OC1C=C2CCN3Cc4cc5c(cc4C(C1O)C23)OCO5 (stereo not drawn)	VACV Venus inh 7.1µM, Vaccinia mCherry inconclusive (no result: Lassa entry inh, MARV entry inh)
Cc1ccccc1C(=O)N1CCN(c2ccc(NC(=O)c3ccco3)cc2Cl)CC1	VACV Venus inh inconclusive, Vaccinia mCherry inconclusive, Lassa entry inh 10µM, MARV entry inh inconclusive
CCOC(=O)N1CCN(C(=O)CSc2nnc(-c3ccc(C(C)(C)C)cc3)o2)CC1	VACV Venus inh inconclusive, Vaccinia mCherry 5.62µM, MARV entry inh inconclusive
O=C(C[n+]1ccccc1Br)c1ccc2c(c1)CCCC2	none (no result: Lassa entry inh, MARV entry inh)
CC(C)(C)OC(=O)N1CCC[C@H]1c1nnc(SCc2ccc(Cl)cc2Cl)o1	Lassa entry inh inconclusive, MARV entry inh 8.9µM (no result: Vaccinia mCherry)
S=c1ncc2n[nH]nc2[nH]1	none (no result: Lassa entry inh, MARV entry inh)
COc1ccc(CN2CCC3(CCC(CNC(=O)c4ccnn4C)O3)CC2)c(C)c1C (stereo not drawn)	none (no result: Lassa entry inh, MARV entry inh)
c1cnc2nc(-c3ccc4c(c3)OCO4)cn2c1	MARV entry inh inconclusive
CC1=C(CO)C(=O)OC([C@@H](C)C2CC[C@H]3C4C[C@H]5O[C@]56[C@@H](O)C=CC(=O)[C@]6(C)C4CC[C@]23C)C1 (stereo partly drawn)	VACV Venus inh inconclusive, Vaccinia mCherry 10µM (no result: Lassa entry inh, MARV entry inh)
COc1cc2c(c(OC)c1OC)-c1ccc(NC(=O)c3ccc(F)cc3)c(=O)cc1[C@@H](NC(C)=O)CC2	VACV Venus inh inconclusive (no result: Lassa entry inh, MARV entry inh)
CCOc1cc(/C=N/NC(=O)c2cc(-c3cccc(OC)c3)nc3ccccc23)ccc1O	Vaccinia mCherry inconclusive, Lassa entry inh inconclusive, MARV entry inh inconclusive
C=CCC[C@H](Cc1ccc(F)cc1)C(=O)OC[C@H](Cc1c[nH]c2ccccc12)NC(=O)[C@@H](CC=C)CC(=O)N[C@@H](CO)Cc1ccccc1	VACV Venus inh 10µM (no result: Lassa entry inh, MARV entry inh)
COC(=O)C1=CN(c2ccc(OC)cc2)C=C(C(=O)OC)C1c1ccc(C)c([N+](=O)[O-])c1	Lassa entry inh inconclusive, MARV entry inh inconclusive
C[CH2][Hg][S]c1ccccc1C(=O)O	VACV Venus inh 11µM, Vaccinia mCherry inconclusive (no result: Lassa entry inh, MARV entry inh)
Cc1ccc(C)c(OCC(=O)O/N=C(\N)c2ccccn2)c1	Lassa entry inh inconclusive, MARV entry inh inconclusive
COCC(=O)Nc1cc(C(=O)N2CC3(C)CC2CC(C)(C)C3)c2c(c1)nc(-c1ccncc1)n2C (stereo not drawn)	none (no result: Lassa entry inh, MARV entry inh)
Cc1nnnn1/C(=C\c1ccccc1)C(=O)OCC(=O)N(C)C1CCS(=O)(=O)C1 (stereo not drawn)	none
CCC1=C(CC2NCCc3ccccc32)CC2c3cc(OC)c(OC)cc3CCN2C1 (stereo not drawn)	VACV Venus inh 3.55µM, Vaccinia mCherry 3.55µM, Lassa entry inh inconclusive, MARV entry inh inconclusive
Clc1ccccc1CN1CCN(c2ccccc2)CC1	none
COCCN1CCN(C(=O)c2cnn(-c3nccc(-c4ccccc4OC)n3)c2-c2ccco2)CC1	none (no result: Lassa entry inh, MARV entry inh)
COC(=O)[C@@]1(Cc2ccc(F)cc2)[C@H]2c3cc(C(=O)N(C)C)n(Cc4ccc(Cl)c(C(F)(F)F)c4)c3C[C@H]2CN1C(=O)c1ccccc1	Vaccinia mCherry inconclusive (no result: Lassa entry inh, MARV entry inh)
C(=N\Nc1ncnc2sc3c(c12)CCC3)/c1cccs1	none (no result: VACV Venus inh, Vaccinia mCherry, Lassa entry inh)
Cc1cc(C(=O)Nc2nc(-c3ccccn3)cs2)ccc1[N+](=O)[O-]	Vaccinia mCherry inconclusive, Lassa entry inh inconclusive, MARV entry inh inconclusive
c1ccc(COc2ncnc3c2ncn3CCCNCC(c2ccccc2)c2ccccc2)cc1	VACV Venus inh 14.1µM, Vaccinia mCherry inconclusive (no result: Lassa entry inh, MARV entry inh)
O=C(Nc1nc(-c2ccccc2)cs1)Nc1ccc(F)cc1F	Lassa entry inh inconclusive
O=C(Nc1ccc(N2CCN(C(=O)c3ccco3)CC2)cc1)c1ccco1	MARV entry inh inconclusive
CCN(C(=O)COC(=O)/C(=C/c1ccccc1)n1nnnc1C)C1CCCCC1	Vaccinia mCherry inconclusive, MARV entry inh 12.6µM
CC(C(=O)O)C1CCC2C3CC=C4CC(O)CC[C@@]4(C)C3CC[C@]12C (stereo partly drawn)	none (no result: Lassa entry inh, MARV entry inh)
Cc1ccc(C(=O)N/C(=C/c2ccc(-c3ccc([N+](=O)[O-])cc3)o2)C(=O)NCCCN(C)C)cc1	VACV Venus inh 11µM, Vaccinia mCherry inconclusive, Lassa entry inh inconclusive, MARV entry inh 4µM
COc1cc2c(cc1OC)[C@@H]1O[C@](CCCCN3C(=O)c4ccccc4C3=O)(C2)Oc2cc(C)n(Cc3ccccc3)c(=O)c21	none (no result: VACV Venus inh, Vaccinia mCherry, Lassa entry inh)
O=C(Nc1ccccc1N1CCCCC1)c1ccc([N+](=O)[O-])o1	VACV Venus inh inconclusive, Vaccinia mCherry 12.6µM, Lassa entry inh inconclusive
O=C(c1ccco1)N1CCN(C(=O)c2ccc(COc3ccc(Cl)cc3Cl)o2)CC1	Lassa entry inh 13µM, MARV entry inh inconclusive (no result: VACV Venus inh, Vaccinia mCherry)
CC12CCC(=O)C=C1CCC1C2CCC2(C)C(c3csc(N)n3)CCC12 (stereo not drawn)	Lassa entry inh 13µM, MARV entry inh inconclusive
O=C(O)c1cccc(COc2ccc(CO)cc2Cl)c1	Lassa entry inh 0.291µM, MARV entry inh inconclusive
COc1ccccc1CNC(=O)c1ccc(-c2ccccc2Cl)o1	VACV Venus inh inconclusive, Vaccinia mCherry inconclusive, Lassa entry inh inconclusive
